IL-1B inflam inh: blocks inflammasome-driven IL-1 beta release; THP-1 LPS/ATP IL-1B secretion, AlphaLISA, 16 h; stronger effect = lower value; activity change, % at 57.5 µM; 360,000 compounds, 4.7% hits; in the data active = activity change below about -50%; inconclusive = mostly about -30% to -49%
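THP-1 cells pretreated 1 hr with compounds (up to 57.5 uM final), then stimulated with LPS (250 ng/mL final) plus ATP (1.25 mM final); secreted IL-1B measured by AlphaLISA after 16 hr, decreased signal indicating inhibition.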
DT40 TDP1 no CPT: qHTS for Inhibitors of human tyrosyl-DNA phosphodiesterase 1 (TDP1): qHTS in cells in absence of CPT. DT40 Tdp1-/- hTDP1 cells, no CPT, ATP luminescence, 48 h. 420,000 compounds, 15% hits. AID 686978, 2013. Potency, µM (titrated, usually from 46.2 µM), for the others: at the top dose activity change, negative = growth inhibition, usual class: inhibitors; also: potency is read from the fitted curve at half-maximal effect; nearly all actives have a fitted effect of over 55% in size
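Readout: luminescence from CellTiter-Glo after 30 min in the dark at RT. Cells: DT40 Tdp1-/- with stable hTDP1, 400/well. Exposure: compounds alone, ≥48 hr, 37 °C.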
HT1080NT lethal: kills 2HG-producing HT-1080-NT fibrosarcoma cells; HT-1080-NT fibrosarcoma viability, CellTiter-Glo ATP luminescence, 48 h; Potency, µM (doses to about 46.1 µM), for the others: top-dose activity, negative = less viability, hits mostly cytotoxic; 360,000 compounds, 1.6% hits;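 also: NT is the 2HG producing partner of a matched IDH1 knockdown line; potency is read from the fitted curve at half-maximal effect; 0% = DMSO-treated cells and -100% = media-only wells without cells; nearly all actives have a fitted effect of over 55% in size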
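HT-1080-NT; 750 cells/well; 5% FBS RPMI; 48 h compound, 37 degrees C; CellTiter-Glo luminescence; curve fitting and curve-class assignment.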
TDP1 cell CPT: growth inhibition of DT40 Tdp1-/-;hTDP1 cells with camptothecin (screen for TDP1 inhibitors); AID 686979; chicken DT40 Tdp1-/-;hTDP1 cells + 20 nM CPT, ATP luminescence, 48 h; Potency, µM (series often up to 46.2 µM), without a hit: at the highest dose activity change, negative = growth inhibition, usual class: inhibitors; 420,000 compounds, 12% hits; also: potency is read from the fitted curve at half-maximal effect; nearly all actives have a fitted effect of over 55% in size
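Cell growth measured by CellTiter-Glo luminescence after a minimum 48 h, 37 C compound exposure with 20 nM CPT in Tdp1-knockout DT40 cells stably expressing hTDP1, seeded 400/well; qHTS titration format.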
HT1080 IDH1KD tx: HT-1080 IDH1 knockdown cell toxicity (counter line); HT-1080 IDH1 knockdown viability, ATP luminescence, 48 h; Potency, µM (titrated, usually from 46.1 µM), for the others: top-dose activity, negative = toxicity, usual class: cytotoxic; 360,000 compounds, 2% hits; AID 686971;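 also: potency is read from the fitted curve at half-maximal effect; 0% = DMSO wells and -100% = cell-free medium wells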
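CellTiter-Glo luminescence after 48 h compound exposure at 37 degrees C of IDH1-knockdown HT-1080 cells in 5% FBS RPMI. %Activity scaled between DMSO wells and cell-free media wells, with curves fitted and assigned curve classes.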
* hit, by the source's call; [ ] = another dose, or the depositor's remark. Hits are enriched below; roughly 19% of the tested compounds scored in any of these assays. Unless noted, calls follow the shape of the dose curve; as a rule, active = well fitted curve in the direction sought with a large enough effect; inconclusive = small, poorly fitted or top-dose-only effect, or another doubt; inactive = no such curve, though single readings can be large; an effect the other way counts as inactive or inconclusive. Unless noted, % is scaled to controls: 0 for no effect and ±100 for the full control effect.

For CCOC(=O)C1CCCN(C(=O)c2ccc3c(c2)N(Cc2ccccc2F)C(=O)c2ccccc2S3=O)C1 (stereo not given) the results were DT40 TDP1 no CPT 16.4µM* and TDP1 cell CPT inconclusive.
Cc1ccc(C)c(N2CCN(C(=O)C3CCN(S(=O)(=O)c4c(C)noc4C)CC3)CC2)c1 was read as IL-1B inflam inh inconclusive, DT40 TDP1 no CPT 8.2µM*, HT1080NT lethal -25.0%, TDP1 cell CPT 10.3µM* and HT1080 IDH1KD tx 18.4µM*.
CC(C)CCSc1nc(N)c(C#N)cc1C#N was read as IL-1B inflam inh inconclusive, DT40 TDP1 no CPT 18.4µM*, HT1080NT lethal -20.6%, TDP1 cell CPT inconclusive and HT1080 IDH1KD tx -28.6%.
`Cc1cc(=S)c2ccccc2[nH]1` gave IL-1B inflam inh -85.8*, DT40 TDP1 no CPT -14.8%, HT1080NT lethal inconclusive, TDP1 cell CPT inconclusive and HT1080 IDH1KD tx -21.1%.
`O=C1CCCc2cc(S(=O)(=O)NCC3CCC(C(=O)NCc4ccccc4Cl)CC3)ccc2N1` (stereo not given) gave DT40 TDP1 no CPT -29.8% and TDP1 cell CPT inconclusive.
`COc1ccc(CN(C)C(=O)c2ccc(Oc3ccccc3)cc2)cc1F` gave IL-1B inflam inh -74.1*, DT40 TDP1 no CPT inconclusive, HT1080NT lethal -19.8%, TDP1 cell CPT -27.4% and HT1080 IDH1KD tx -6.2%.
Screening COc1ccc2c(c1)CCc1cnc(-n3ncc(C(=O)N4CCN(CCO)CC4)c3C3CC3)nc1-2 returned DT40 TDP1 no CPT -17.5% and TDP1 cell CPT 5.9%.
Screening O=C(O)CC1CC(O)CCC1=O (stereo not given) returned IL-1B inflam inh 6.9, DT40 TDP1 no CPT -5.8%, HT1080NT lethal 24.1%, TDP1 cell CPT -21.8% and HT1080 IDH1KD tx 10.5%.
For COCCn1nnnc1CN1CCC(C)CC1 the results were IL-1B inflam inh 35.4, DT40 TDP1 no CPT -22.8%, HT1080NT lethal 5.8%, TDP1 cell CPT 0.7% and HT1080 IDH1KD tx 4.9%.
`Cc1ccc(C)c(N(C(=O)Cn2nnc3ccccc32)C(C(=O)NC(C)(C)C)c2ccsc2)c1` (stereo not given) gave IL-1B inflam inh 30.3, DT40 TDP1 no CPT inconclusive, HT1080NT lethal 4.2%, TDP1 cell CPT 23.1µM* and HT1080 IDH1KD tx -13.1%[9.24 µM].
C/C(=N\NC(=O)c1csc(C)c1C)c1ccc(Cl)s1 was read as IL-1B inflam inh -4.5, DT40 TDP1 no CPT 23.1µM*, HT1080NT lethal -0.8%, TDP1 cell CPT 23.1µM* and HT1080 IDH1KD tx 4.4%.
COc1cccc(CN2C(=O)C(C)N(C(=O)c3c(F)cccc3F)c3ccccc32)c1 (stereo not given) was read as IL-1B inflam inh -14.0, DT40 TDP1 no CPT 10.3µM*, HT1080NT lethal inconclusive, TDP1 cell CPT 23.1µM* and HT1080 IDH1KD tx -26.2%.
For O=C1c2cc(S(=O)(=O)NCCO)ccc2-c2ccc(S(=O)(=O)NCCO)cc21 the results were IL-1B inflam inh -12.8, DT40 TDP1 no CPT -16.6%, HT1080NT lethal -8.2%, TDP1 cell CPT 30.4% and HT1080 IDH1KD tx 5.8%.
Screening COc1ccc(OCCn2cc(C(=O)c3ccco3)c3ccccc32)cc1 returned DT40 TDP1 no CPT 25.9µM* and TDP1 cell CPT 20.6µM*.
`C=C(C)CNC(=S)NNC(=O)CCn1c2ccc(Cl)cc2c2cc(Cl)ccc21` gave IL-1B inflam inh -99.9*, DT40 TDP1 no CPT inconclusive, HT1080NT lethal inconclusive, TDP1 cell CPT inconclusive and HT1080 IDH1KD tx inconclusive.
`Cc1cccc(C)c1OCc1cc(C(=O)N(C)Cc2cc(C3CC3)n[nH]2)no1` gave IL-1B inflam inh 0.0, DT40 TDP1 no CPT inconclusive, HT1080NT lethal -2.0%, TDP1 cell CPT inconclusive and HT1080 IDH1KD tx -1.6%.
COc1ccc(C2=NS(=O)(=O)N(C)C(C(=O)Nc3ccc(F)cc3F)=C2)cc1 was read as IL-1B inflam inh 21.3, DT40 TDP1 no CPT inconclusive, HT1080NT lethal 5.6%, TDP1 cell CPT -26.2% and HT1080 IDH1KD tx 0.7%.
For Cc1ccc(C)c2c1cc(C)c1nnc(SCC(=O)N3CCCc4ccccc43)n12 the results were IL-1B inflam inh -0.9, DT40 TDP1 no CPT 14.6µM*, HT1080NT lethal -0.1%, TDP1 cell CPT inconclusive and HT1080 IDH1KD tx -5.1%.
For Cc1cccc(-c2onc3ccc(C(=O)/C=C/N(C)C)cc23)c1 the results were IL-1B inflam inh -7.9, DT40 TDP1 no CPT 18.4µM*, HT1080NT lethal -0.1%, TDP1 cell CPT inconclusive and HT1080 IDH1KD tx -5.9%.
For COc1cc(C(=S)N2CCCC2)cc(Cl)c1OCC(=O)Nc1ccc(C)cc1C the results were IL-1B inflam inh -15.8, DT40 TDP1 no CPT inconclusive, HT1080NT lethal -17.3%, TDP1 cell CPT 13µM* and HT1080 IDH1KD tx -13.5%.
Screening Cc1cc(NC(=O)c2ccc(Cn3nc(C)c(Br)c3C)o2)no1 returned IL-1B inflam inh -17.8, DT40 TDP1 no CPT inconclusive, HT1080NT lethal -22.0%, TDP1 cell CPT inconclusive and HT1080 IDH1KD tx -8.2%.
Screening CC(O)(c1cccc(F)c1)c1nc(-c2cccc(C#N)c2)cs1 (stereo not given) returned IL-1B inflam inh 15.7, DT40 TDP1 no CPT inconclusive, HT1080NT lethal inconclusive, TDP1 cell CPT inconclusive and HT1080 IDH1KD tx -5.0%.
`COc1cccc(C(C)(O)c2nc(-c3ccc(Cl)cc3)cs2)c1` (stereo not given) gave IL-1B inflam inh 11.4, DT40 TDP1 no CPT inconclusive, HT1080NT lethal inconclusive, TDP1 cell CPT inconclusive and HT1080 IDH1KD tx inconclusive.
`CCc1cccc(CC)c1NC(=O)Cn1nnc2sc3c(c2c1=O)CCCC3` gave DT40 TDP1 no CPT 8.2µM* and TDP1 cell CPT inconclusive.
For CCOC(=O)C1(C)CCCN(C(=O)c2c(-c3ccccc3)noc2C)C1 (stereo not given) the results were IL-1B inflam inh 18.3, DT40 TDP1 no CPT inconclusive, HT1080NT lethal -0.9%, TDP1 cell CPT 13µM* and HT1080 IDH1KD tx 11.0%.
`COc1cc2nc(Cl)nc(NC3CCN(C)CC3)c2cc1OC` gave DT40 TDP1 no CPT inconclusive, HT1080NT lethal 3.5%, TDP1 cell CPT 11.2µM* and HT1080 IDH1KD tx 13.1%.
`O=C(Nc1nc2c(s1)CCCC2)c1cc(-c2ccncc2)nc2ccccc12` gave IL-1B inflam inh 15.3, DT40 TDP1 no CPT 16.4µM*, HT1080NT lethal -7.8%, TDP1 cell CPT inconclusive and HT1080 IDH1KD tx -4.7%.
`COc1cc(Nc2nc(SCC#N)nc3ccccc23)cc(OC)c1OC` gave IL-1B inflam inh -5.5, DT40 TDP1 no CPT -7.3%, HT1080NT lethal 7.1%, TDP1 cell CPT 4.4% and HT1080 IDH1KD tx -2.6%.
`CCOc1ccccc1N1Cc2cc(C)c(C)cc2C1` gave IL-1B inflam inh 4.4, DT40 TDP1 no CPT inconclusive, HT1080NT lethal 0.0%, TDP1 cell CPT 25.9µM* and HT1080 IDH1KD tx -2.8%.
